Results from PubChem BioAssay AID2069 (Sanford-Burnham Center for Chemical Genomics, 2009).
The campaign covered roughly 1,200 compounds. About 210 (18%) were called active. No stated cut-off is given here; in the data, active means inhibition above about 30%; inactive means the rest. A selection follows.

Assay: HTRF signal interference by compounds, confirmation, artefact control for SUMOylation inhibitor project, biochemical, uHTS (AID 2069)
Settings: HTRF interference counterscreen, fluorescence, at 35 µM, hits give high values
In the case of `Cc1ccc(C)c(OCC(=O)Nc2nonc2NC(=O)COc2cc(C)ccc2C)c1`, the inhibition is reported as -13.6% (inactive).
For `CN(C)c1cc(N/N=C/c2ccccc2C(F)(F)F)nc(N(C)C)n1`, the inhibition was -2.9% (inactive).
With `COc1ccc(C(=O)Nc2ccc(-c3nnn(CC(=O)NCc4ccco4)n3)cc2)cc1` the inhibition was 26.7% (inactive).
For `O=C(Nc1ccccc1)Nc1ccno1`, the inhibition was 47.1% (active).
For `Cc1ccc(Sc2cc(NCCCO)c([N+](=O)[O-])c3nonc23)cc1`, the inhibition was 0.15% (inactive).
With `COc1ccc(/C=C(\C#N)C(=O)OCC(=O)NCc2ccccc2Cl)cc1` the inhibition was 6.4% (inactive).
With `Cc1ccc(C2=NN(C(=O)CCC(=O)O)C(c3cn(-c4ccccc4)nc3-c3ccc(C)cc3)C2)cc1` (stereo not drawn) the inhibition was 23.6% (inactive).
In the case of `COc1ccccc1C(=O)Nc1sc2c(c1C(=O)NCc1ccco1)CCCC2`, the inhibition is reported as 33.8% (active).
In the case of `Cc1[nH][nH]c(=O)c1C(c1ccc(-c2ccc(C(=O)O)cc2)o1)c1c(C)[nH][nH]c1=O`, the inhibition is reported as 0.5% (inactive).
In the case of `O=C(Cc1cc(=O)[nH][nH]1)N/N=C/c1cccc2ccccc12`, the inhibition is reported as -6.95% (inactive).
With `Cc1ccc(-n2nc(C)c3c2OC(N)=C(C#N)C3c2ccoc2)cc1` (stereo not drawn) the inhibition was 1.75% (inactive).
With `CN1C(=O)c2cccc3c(S(=O)(=O)NCCc4ccccc4)ccc1c23` the inhibition was 45% (active).
In the case of `Cn1c(=O)c(Nc2ccc(O)cc2)c2c3c(cccc31)C(=O)c1ccccc1-2`, the inhibition is reported as -3.25% (inactive).
For `O=C(c1ccc2c(c1)[nH]c(=S)n1c3ccccc3nc21)N1CCN(c2ncccn2)CC1`, the inhibition was 11.9% (inactive).
With `CCn1c2ccccc2c2c3ncc4cccn4c3ccc21` the inhibition was 31.1% (active).
In the case of `Cc1ccc(C(=O)NC2(O)C(=O)c3ccccc3C2=O)cc1C`, the inhibition is reported as 29.6% (inactive).
With `CC(C)c1ccc(S(=O)(=O)/N=C2/C=CC(=O)c3ccccc32)cc1` the inhibition was 11.3% (inactive).
In the case of `C=CCOc1c(Br)cc(/C=C2\SC(=Nc3ccccc3)NC2=O)cc1OC`, the inhibition is reported as 9.1% (inactive).
With `Cc1ccc(N/N=C2\CC(=O)c3ccccc32)cc1Cl` the inhibition was -12% (inactive).
With `COc1ccc(-n2c(NC(=O)c3ccc(Br)o3)c(C#N)c3nc4ccccc4nc32)cc1` the inhibition was 12.1% (inactive).
For `NC(=O)CC(NC(=O)Cc1ccc(Br)cc1)c1ccc(NCCc2ccccc2F)c([N+](=O)[O-])c1` (stereo not drawn), the inhibition was 5.95% (inactive).
In the case of `O=C(O)CSc1cc(C(=O)c2cc(F)ccc2O)cn2c(=O)c3c(-c4ccccc4)csc3nc12`, the inhibition is reported as 28.9% (inactive).
In the case of `Cc1ccc(C(=O)Nc2ccccc2C(=O)N2CCN(c3ccccc3)CC2)cc1`, the inhibition is reported as -8.05% (inactive).
For `O=C1N/C(=N/N=C/c2ccccc2O)SC1Cc1ccc(F)cc1` (stereo not drawn), the inhibition was 64% (active).
With `COc1ccc(C(=O)CSc2nnc(-c3ccco3)c(-c3ccco3)n2)cc1` the inhibition was -2.15% (inactive).
In the case of `Cc1nn(CC(=O)Nc2ccc(C(=O)N(C)C)cc2)c(=O)c2ccccc12`, the inhibition is reported as -0.95% (inactive).
With `O=[N+]([O-])c1c(NCc2ccccc2)cc(N2CCc3ccccc3C2)c2nonc12` the inhibition was 0.75% (inactive).
With `Cc1ccc(S(=O)(=O)n2ccc(OC(=O)c3cccs3)n2)cc1` the inhibition was 0.25% (inactive).
For `COc1ccc(-c2nc3ccncc3[nH]2)cc1OC`, the inhibition was 46.5% (active).
In the case of `CCOc1ccc(N2C(=O)c3ccc(C(=O)OCC(=O)N(CC)C4CCS(=O)(=O)C4)cc3C2=O)cc1` (stereo not drawn), the inhibition is reported as -4.1% (inactive).
For `NC(=O)CC(NC(=O)Cc1cccc2ccccc12)c1ccc(NCCc2ccccc2F)c([N+](=O)[O-])c1` (stereo not drawn), the inhibition was 0.5% (inactive).
For `S=c1[nH]nc(-c2cccnc2)n1/N=C/C=C/c1ccco1`, the inhibition was -1.7% (inactive).
For `Oc1ccc(C2Nc3cccc4cccc(c34)N2)c(O)c1`, the inhibition was -3.25% (inactive).
For `CCc1nc2sc(C(C)=O)c(N)c2c2c1CCCC2`, the inhibition was 9.65% (inactive).
For `CCc1c(C)c2cc(Cl)c(O)c(CN(C)C)c2oc1=O`, the inhibition was 37.2% (active).
For `COc1ccc(CCn2c(N)c(C(=O)NCc3ccco3)c3nc4ccccc4nc32)cc1OC`, the inhibition was 1.65% (inactive).
With `Cn1nccc1NC(=O)Nc1cccc(Cl)c1` the inhibition was 42.6% (active).
With `COc1cccc2c1C(=O)c1ccc3ccccc3c1C2=O` the inhibition was 5.5% (inactive).
In the case of `O=C1C(C2=NC(c3ccccn3)C3C(=O)N(c4ccc(Cl)cc4Cl)C(=O)C23)=C(O)c2ccccc21` (stereo not drawn), the inhibition is reported as 2.95% (inactive).
With `C=CCn1c(N)c(C(=O)NCC2CCCO2)c2nc3ccccc3nc21` (stereo not drawn) the inhibition was 42.5% (active).
In the case of `O=c1c2ccccc2nc2n1CCC2`, the inhibition is reported as 31.4% (active).
In the case of `O=C(CN1C(=O)CSC1=O)Nc1ccc(C(=O)O)cc1`, the inhibition is reported as 1.7% (inactive).
In the case of `COc1cccc(C(=O)Nc2cccc(C(=O)NC3=NN(c4c(Cl)cc(Cl)cc4Cl)C(=O)C3)c2)c1`, the inhibition is reported as -11.8% (inactive).
In the case of `COc1ccc(/C=C2/SC(=S)N(c3ccc(S(=O)(=O)Nc4nccs4)cc3)C2=O)cc1`, the inhibition is reported as -18% (inactive).
For `COc1cc(C)c2c(c1C=O)Oc1c(c(C)c(O)c3c1C(O)OC3=O)OC2=O` (stereo not drawn), the inhibition was 12.4% (inactive).
With `Nc1c(C(=O)NCc2ccco2)c2nc3ccccc3nc2n1CCc1ccccc1F` the inhibition was 15.7% (inactive).
In the case of `CCc1ccc(NC(=O)NNC(=O)c2cc3ccccc3cc2O)cc1`, the inhibition is reported as 8.2% (inactive).
With `O=[N+]([O-])c1ccccc1/C=C/C=N/n1c(-c2cc(-c3ccccc3)n[nH]2)n[nH]c1=S` the inhibition was -4% (inactive).
With `CCOC(=O)c1nn(-c2ccc3c(c2)CCN3C(C)=O)cc1O` the inhibition was 48.8% (active).
With `Cc1cc(NC(=O)CSc2nnc(Nc3ccccc3C)s2)no1` the inhibition was -1.2% (inactive).
In the case of `O=C(CN1C(=O)S/C(=C\c2ccccc2)C1=O)NNC(=O)c1ccccc1O`, the inhibition is reported as 2.55% (inactive).
With `Cc1c(C(=O)Nc2ccc(F)cc2)cn2c(nc3ccccc32)c1C#N` the inhibition was 19.4% (inactive).
For `NC(=O)CC(NC(=O)Cc1ccc(Br)cc1)c1ccc(N2CCC(Br)CC2)c([N+](=O)[O-])c1` (stereo not drawn), the inhibition was 4.65% (inactive).
For `CCCCn1c(NC(C)=O)c(C#N)c2nc3ccccc3nc21`, the inhibition was 33% (active).
With `Cc1nnc(N/N=C\c2ccc(-c3ccccc3[N+](=O)[O-])o2)n1N` the inhibition was 16% (inactive).
For `CCOC(=O)c1c(C)oc2c1c(C=NCCC(=O)O)c(O)c1ccccc12`, the inhibition was -7.35% (inactive).
For `O=C(NC(=S)Nc1c(Cl)ccc2nsnc12)c1ccco1`, the inhibition was -7.55% (inactive).
With `COCCN(CCOC)S(=O)(=O)c1ccc(C(=O)Nc2nc3c(s2)CCc2ccccc2-3)cc1` the inhibition was 36.7% (active).
With `O=C(COC(=O)c1cc(-c2cccs2)nc2ccccc12)NCc1ccco1` the inhibition was 16.3% (inactive).
In the case of `N#Cc1cc2ccc(N3CCOCC3)cc2cc1C#N`, the inhibition is reported as 9.35% (inactive).
For `O=C(NC1(O)C(=O)c2ccccc2C1=O)c1ccc(C(F)(F)F)cc1`, the inhibition was 56.5% (active).
In the case of `COc1cc(/C=C2/C(=O)N(c3ccc([N+](=O)[O-])cc3)N=C2N2CCOCC2)ccc1O`, the inhibition is reported as -19.4% (inactive).
With `Nc1ccc(N2CCCCC2)c2nonc12` the inhibition was -23.7% (inactive).
In the case of `O=C(CNc1cccc2ccccc12)c1ccc([N+](=O)[O-])cc1`, the inhibition is reported as -2.7% (inactive).
With `O=C(N/N=C/c1ccc(-c2ccc(S(=O)(=O)Nc3ncccn3)cc2)o1)c1cc2ccccc2cc1O` the inhibition was 28.5% (inactive).
With `CCOC(=O)c1sc(NC(=O)c2cccc(S(=O)(=O)N3CCc4ccccc43)c2)c(C#N)c1C` the inhibition was -22.4% (inactive).
In the case of `CC(=O)OCCNc1cc(SCc2ccco2)c2nonc2c1[N+](=O)[O-]`, the inhibition is reported as -1.55% (inactive).
With `Cc1ccc(/C=C2\SC(=S)N(c3cccnc3)C2=O)o1` the inhibition was 4.85% (inactive).
In the case of `COc1ccccc1C(=O)Nc1ccc(-c2nnn(CC(=O)NCc3ccco3)n2)cc1`, the inhibition is reported as 13.7% (inactive).
In the case of `O=C(O)CN1C(=O)/C(=C\c2cc([N+](=O)[O-])ccc2OCc2ccccc2Cl)SC1=S`, the inhibition is reported as 8.45% (inactive).
In the case of `N#CCCN(Cc1cccnc1)C(=S)NC1CC2C=CC1C2` (stereo not drawn), the inhibition is reported as -9.75% (inactive).
In the case of `CCCCNC(=O)Oc1c(Br)cc2sc(=O)oc2c1Br`, the inhibition is reported as 7.5% (inactive).
With `O=C(Nc1ccc2oc(-c3cccc4ccccc34)nc2c1)c1ncn[nH]1` the inhibition was 16.2% (inactive).
For `Cc1cccn2c(=O)c3cc(S(=O)(=O)c4ccccc4)c(=N)n(Cc4ccco4)c3nc12`, the inhibition was 5.25% (inactive).
In the case of `Cc1ccc(NC(=O)Nc2cccn(Cc3c(F)cccc3Cl)c2=O)cc1`, the inhibition is reported as 3.65% (inactive).
In the case of `Cc1oc(-c2ccc(F)cc2)cc1-c1nn2c(-c3ccoc3C)nnc2s1`, the inhibition is reported as -3.45% (inactive).
In the case of `COc1ccc(C2=NN(C(=O)CCCC(=O)O)C(c3cn(-c4ccccc4)nc3-c3ccccc3)C2)cc1` (stereo not drawn), the inhibition is reported as 4.9% (inactive).
In the case of `O=C(O)c1cc(-c2ccco2)nn1-c1ccc(Cl)cc1`, the inhibition is reported as 1.75% (inactive).
For `O=C1/C(=N\S(=O)(=O)c2cccs2)C([n+]2cccc(Cc3ccccc3)c2)=C([O-])c2ccccc21`, the inhibition was 22% (inactive).
In the case of `CCCCn1c(=O)[nH]c(=O)c2c1nc(-c1ccc(-c3ccc(F)cc3)o1)n2C`, the inhibition is reported as 21.7% (inactive).
For `COCC(C)N1C(=O)Cc2c1nc(N)c1c(N)nc(N3CCN(c4ccccc4F)CC3)c(C#N)c21` (stereo not drawn), the inhibition was 19.1% (inactive).
In the case of `Cc1ncc(CO)c(/C=N/NC(=O)c2cc(O)c(O)c(O)c2)c1O`, the inhibition is reported as 0.4% (inactive).
For `Cc1ccc(NC(=O)Cn2c(=O)oc3cc(S(=O)(=O)N4CCC(C)CC4)ccc32)cc1C`, the inhibition was -3.55% (inactive).
In the case of `Cc1[nH][nH]c(=O)c1C(c1c(C)[nH][nH]c1=O)c1cn(Cc2ccc(F)cc2)c2ccccc12`, the inhibition is reported as -43.9% (inactive).
For `O=S(=O)(Nc1ccc(O)c2ccccc12)c1cccs1`, the inhibition was -16.9% (inactive).
With `NC1=NC(c2ccc(Cl)cc2)N(c2ccc(S(N)(=O)=O)cc2)C(N)=N1` (stereo not drawn) the inhibition was 6.2% (inactive).
For `NC1=NC(=O)/C(=C\c2ccco2)S1`, the inhibition was 16.6% (inactive).
For `CCOC(=O)c1c2ccc(OCC(=O)NN)cc2n2ccccc12`, the inhibition was 29.6% (inactive).
In the case of `COc1cc(/C=C2\C(=O)N(c3ccccc3)N=C2C)ccc1Oc1ccc([N+](=O)[O-])cc1[N+](=O)[O-]`, the inhibition is reported as 1.25% (inactive).
With `CCc1ccc(OCC(=O)N/N=C2\CC(=O)c3ccccc32)cc1` the inhibition was -2.45% (inactive).
For `N#Cc1c(-c2cccc(Br)c2)cc(-c2ccco2)[nH]c1=O`, the inhibition was 31.6% (active).
With `O=C(NCc1ccccc1)Nc1cccn(Cc2ccccc2)c1=O` the inhibition was -6.8% (inactive).
In the case of `Cn1c2ccccc2c2cnn(CC(=O)Nc3ccc(Cl)cc3)c(=O)c21`, the inhibition is reported as 15.8% (inactive).
